Screening results deposited in PubChem by National Center for Advancing Translational Sciences (NCATS).
Most compounds without a hit are left out; they make up all but 9% or so of the library.
JMJD2A Tudor – qHTS Assay for Inhibitors of JMJD2A-Tudor Domain. Lysine-specific demethylase 4A (Homo sapiens), O75164. AlphaScreen JMJD2A-Tudor / H3K4me3 peptide binding. Potency, µM (series often up to 114 µM), most hits filed as inhibitors. actives 4.4% (n = 390,000); also: nearly all actives have a fitted effect of over 50% in size
Target sequence (O75164 whole entry, looked up, the tested form may be a part): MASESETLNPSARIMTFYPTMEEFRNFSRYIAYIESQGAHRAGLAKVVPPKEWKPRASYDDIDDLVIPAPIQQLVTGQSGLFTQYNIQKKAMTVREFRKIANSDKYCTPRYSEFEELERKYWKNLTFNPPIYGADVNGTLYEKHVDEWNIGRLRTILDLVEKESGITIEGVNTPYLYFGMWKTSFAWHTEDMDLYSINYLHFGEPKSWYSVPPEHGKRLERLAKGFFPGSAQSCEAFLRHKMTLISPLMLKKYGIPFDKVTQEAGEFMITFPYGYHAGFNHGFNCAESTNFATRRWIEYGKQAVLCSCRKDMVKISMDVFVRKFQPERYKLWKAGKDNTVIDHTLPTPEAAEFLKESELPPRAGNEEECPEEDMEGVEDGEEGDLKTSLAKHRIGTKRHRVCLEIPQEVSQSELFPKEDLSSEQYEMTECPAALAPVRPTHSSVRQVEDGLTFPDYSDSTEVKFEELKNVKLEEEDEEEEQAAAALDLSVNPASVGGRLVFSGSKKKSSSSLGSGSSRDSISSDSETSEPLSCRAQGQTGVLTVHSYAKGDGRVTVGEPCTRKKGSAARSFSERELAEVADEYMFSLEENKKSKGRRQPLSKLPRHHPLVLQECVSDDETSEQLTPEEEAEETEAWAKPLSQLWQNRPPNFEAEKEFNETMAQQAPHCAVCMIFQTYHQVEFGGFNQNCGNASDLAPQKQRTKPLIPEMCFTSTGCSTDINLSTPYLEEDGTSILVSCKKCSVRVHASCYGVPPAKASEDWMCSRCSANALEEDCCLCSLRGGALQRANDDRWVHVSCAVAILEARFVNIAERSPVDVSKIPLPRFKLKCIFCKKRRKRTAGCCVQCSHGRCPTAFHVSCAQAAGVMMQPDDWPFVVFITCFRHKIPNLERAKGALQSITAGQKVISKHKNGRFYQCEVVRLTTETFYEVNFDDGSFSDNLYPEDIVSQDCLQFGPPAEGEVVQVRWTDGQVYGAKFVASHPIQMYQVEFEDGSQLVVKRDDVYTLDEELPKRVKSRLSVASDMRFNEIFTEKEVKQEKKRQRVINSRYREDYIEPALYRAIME
PLK1 PBD inh – qHTS for Inhibitors of PLK1-PDB (polo-like kinase 1 - polo-box domain): Primary Screen. Serine/threonine-protein kinase PLK1 (Homo sapiens), P53350. Plk1 PBD binding of FITC phosphopeptide, fluorescence polarization. actives 2.8% (n = 360,000). Potency, µM, hits mostly inhibitors; also: series mostly up to about 57 µM; nearly all actives have a fitted effect of over 65% in size
G9a block – qHTS Assay for Inhibitors of Histone Lysine Methyltransferase G9a; G9a H3K9 monomethylation, AlphaScreen, 2 h; Potency, µM (top dose mostly 102 µM), actives largely listed as inhibitors; actives 8.8% (n = 350,000); also: nearly all actives have a fitted effect of over 75% in size
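Signal arises when biotinylated H3K9 peptide, once monomethylated, bridges streptavidin donor and antibody-captured acceptor beads. Enzyme at 20 nM was preincubated 15 min with test compounds; peptide 500 nM and SAM 20 uM then reacted for 2 h.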
ALOX12 inh – Primary qHTS assay for inhibitors of human arachidonate 12S-lipoxygenase (ALOX12): Round 2; purified 12hLO, xylenol orange hydroperoxide absorbance; actives 1.1% (n = 580,000); Polyunsaturated fatty acid lipoxygenase ALOX12 (Homo sapiens), P18054; Potency, µM (top dose mostly 108 µM), actives largely listed as inhibitors
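Purified human 12hLO at 150 nM in 25 mM Hepes, 0.01% Triton X-100, pH 7.0, preincubated 15 min at room temperature with compound. Reaction started with 40 uM arachidonic acid, 30 min at room temperature. Hydroperoxide measured by Fe-xylenol orange, 573/405 nm absorbance ratio.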
HP1b binding inh – HTS for Inhibitors of HP1-beta Chromodomain Interactions with Methylated Histone Tails; AlphaScreen HP1-beta / biotin-H3K9me3 peptide binding; AID 540317, 2011; actives 0.56% (n = 390,000); Potency, µM (top dose mostly 114 µM), hits mostly inhibitors; also: nearly all actives have a fitted effect of over 70% in size
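Compound inhibition of the preformed complex between 50 nM HP1-beta and 50 nM biotinylated H3K9me3 peptide was read by AlphaScreen. Buffer was PBS pH 7.4 with 0.01% Tween-20. Incubations ran 30 min at room temperature, with 10 ug/mL donor/acceptor beads.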
BAZ2B inh – qHTS Assay for Inhibitors of BAZ2B; AlphaScreen BAZ2B-H3K14Ac peptide displacement; Potency, µM (titrated, usually from 114 µM), hits mostly inhibitors; actives 4.4% (n = 360,000); AID 504333, 2011; also: nearly all actives have a fitted effect of over 60% in size
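AlphaScreen displacement: compounds (up to 110uM) incubated 30 min at room temperature with a preformed 50 nM BAZ2B/50 nM biotinylated H3K14Ac peptide complex in PBS pH 7.4 with Tween-20. Donor and acceptor beads at 10 ug/mL final added, 20 min light-protected before reading.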
Each line names hits and unclear results; the compound was inactive in the other large screens; ! = not active in a repeat. Calls follow the shape of the dose curve; as a rule, active = well fitted curve in the direction sought with a large enough effect; inconclusive = small, poorly fitted or top-dose-only effect, or another doubt; inactive = no such curve, though single readings can be large; an effect the other way counts as inactive or inconclusive.

O=c1oc2ccccc2c(Nc2cc3ccccc3cc2O)c1[N+](=O)[O-]	JMJD2A Tudor inconclusive, PLK1 PBD inh inconclusive, G9a block inconclusive, ALOX12 inh inconclusive, BAZ2B inh 11.2µM
Nc1cc2c(cc1[N+](=O)[O-])-c1ccccc1C2=NO	JMJD2A Tudor 28µM, HP1b binding inh inconclusive (no result: G9a block, BAZ2B inh)
Cc1ccc(C)c(N2CCN(C(=O)c3ccc4c(=O)n5c(nc4c3)CCCCC5)CC2)c1	BAZ2B inh inconclusive
COc1ccc([C@H]2[C@H](C(=O)C(C)(C)C)N3N=Cc4ccccc4C3[C@]23N=C(c2ccccc2)OC3=O)cc1 (stereo not given in full)	BAZ2B inh inconclusive (no result: G9a block)
Cc1ccc(S(=O)(=O)N2CCCCC2)cc1NC(=O)CNc1ccc(C(F)(F)F)cc1	G9a block 56µM
COc1ccc(C2c3ccc4ccccc4c3Oc3ncn4nc(Cc5ccccc5)nc4c32)cc1OC (stereo not given)	G9a block 7.1µM
C=CCc1ccccc1OC[C@H](O)CNC(C)C	none (no result: JMJD2A Tudor, PLK1 PBD inh, ALOX12 inh, HP1b binding inh, BAZ2B inh)
CC1CN(c2ccc(Cl)cc2[N+](=O)[O-])CCN1S(C)(=O)=O (stereo not given)	PLK1 PBD inh 30µM
O=C(Nc1ccc(Cl)cc1)[C@@H]1[C@@H]2C(=O)N(c3cccc(F)c3)C(=O)[C@@H]2[C@H]2C=CC=NN21	JMJD2A Tudor inconclusive, G9a block 8.91µM
CC1CN(S(=O)(=O)c2cccc(C(=O)OCC(=O)Nc3ccc4c(c3)OCO4)c2)CC(C)O1 (stereo not given)	G9a block 50µM
COC(=O)c1cc(=O)n(Cc2ccco2)c(=Nc2ccc(F)c(Cl)c2)s1	JMJD2A Tudor inconclusive, G9a block 35.5µM, BAZ2B inh inconclusive
CN1C2C=C3C(C#N)=C(N)C(C#N)(C#N)[C@H](c4c(F)cccc4F)[C@H]3C1CC2 (stereo not given in full)	G9a block 50µM, BAZ2B inh inconclusive
COc1ccc2nc(NC(=O)c3cc(=O)c4cc(C)c(C)cc4o3)sc2c1	none (no result: PLK1 PBD inh)
Cc1nn(-c2ccccc2)c2c1C(c1cccnc1)N1C=C(S(=O)(=O)N3CCCCC3)C=CC1=N2 (stereo not given)	JMJD2A Tudor inconclusive, G9a block 79µM, ALOX12 inh inconclusive
O=c1[nH]c2ccccc2nc1/C=C(\O)c1cccs1	PLK1 PBD inh inconclusive (no result: G9a block)
CC1CN(C2CCN(C(=O)c3ccccc3)CC2)CC(C)O1 (stereo not given)	JMJD2A Tudor 1.3µM, G9a block 2.5µM, ALOX12 inh inconclusive, HP1b binding inh inconclusive, BAZ2B inh 56µM
Cc1ccc(S(=O)(=O)N/N=C/c2ccccc2O)cc1[N+](=O)[O-]	PLK1 PBD inh inconclusive, G9a block inconclusive
Cc1cc(C)n2nc(CNS(=O)(=O)c3cccc([N+](=O)[O-])c3)nc2n1	none
CCn1c(C(=O)N2CCc3ccccc3C2)cc2oc3ccccc3c21	JMJD2A Tudor inconclusive, G9a block inconclusive, BAZ2B inh 50.1µM
CCn1cc(C(=O)NCCc2ccc(Cl)cc2)c(=O)c2ccc(C)nc21	none
CCOC(=O)c1c(CSc2ccccc2)n(C)c2ccc(O)c(CN3CCN(C)CC3)c12	JMJD2A Tudor 45µM, ALOX12 inh inconclusive, BAZ2B inh inconclusive (no result: G9a block)
Cc1cc(NC(=O)CSc2nncn2-c2ccccc2)no1	none
CCCC(=O)Oc1c(Sc2ccc(C)cc2)c(C)nn1-c1ccccc1	G9a block 2µM, ALOX12 inh inconclusive (no result: PLK1 PBD inh)
Clc1ccc(C2=NNC(=NCc3ccc4c(c3)OCO4)SC2)cc1	JMJD2A Tudor inconclusive, PLK1 PBD inh 17µM, G9a block 28µM, ALOX12 inh inconclusive
CC1CCCN(C2=C(NS(=O)(=O)c3ccc(Cl)cc3)C(=O)c3ccccc3C2=O)C1 (stereo not given)	JMJD2A Tudor 8.9µM, PLK1 PBD inh inconclusive, G9a block 2.5µM, ALOX12 inh inconclusive, HP1b binding inh 6.3µM, BAZ2B inh 5µM
Cc1nc2ccccc2c(=O)n1/N=C/c1ccc(O)c(O)c1O	JMJD2A Tudor 14µM, PLK1 PBD inh 11µM, G9a block 1.3µM, HP1b binding inh inconclusive, BAZ2B inh inconclusive
CCCCOCc1cc(CN2CCN(c3cccc(Cl)c3)CC2)c(O)c2ncccc12	JMJD2A Tudor 4µM, ALOX12 inh inconclusive, BAZ2B inh 5.6µM (no result: PLK1 PBD inh)
CCc1cccc(CC)c1NC(=O)C1CN(S(=O)(=O)c2ccccc2)CCN1S(=O)(=O)c1ccccc1 (stereo not given)	G9a block inconclusive
Cc1cccc(N=NC(=S)NNc2cccc(C)c2)c1	JMJD2A Tudor 25.1µM, PLK1 PBD inh inconclusive, ALOX12 inh inconclusive, HP1b binding inh 44.7µM (no result: G9a block, BAZ2B inh)
CCOc1ccccc1CN1CCNC(=O)C1CC(=O)NCc1nccn1CC (stereo not given)	none (no result: G9a block)
CN(C)S(=O)(=O)c1cc(NC(=O)CN2CCN(c3ccccc3)CC2)ccc1Cl	none
CCOc1cc(-c2nnc(NC(=O)C3=COCCO3)o2)cc(OCC)c1OCC	none
Cn1c(SCC(=O)c2ccccc2)nnc1-c1ccccn1	BAZ2B inh 79µM
Cc1onc(-c2ccccc2)c1C(=O)O/N=C(\N)c1ccc([N+](=O)[O-])o1	G9a block 45µM
O=C(CC[C@H]1O[C@@H](n2cnc3c(NC(=O)c4ccccc4)ncnc32)[C@H](O)[C@@H]1O)NCCCN1CCOCC1	none (no result: JMJD2A Tudor, G9a block, HP1b binding inh, BAZ2B inh)
O=C(CSc1nnc(-c2ccccn2)n1Cc1ccco1)c1ccc(Cl)cc1	JMJD2A Tudor inconclusive, G9a block 40µM, ALOX12 inh inconclusive, BAZ2B inh inconclusive
CCCCOc1cccc(C(=O)NC(=S)Nc2cccnc2)c1	G9a block inconclusive
Cc1ccc(Cl)cc1NC1=C/C(=N\S(=O)(=O)c2cccs2)c2ccccc2C1=O	JMJD2A Tudor 2.82µM, PLK1 PBD inh inconclusive, G9a block 8.91µM, HP1b binding inh 3.98µM!, BAZ2B inh 10µM
Cc1cc(N2CCN(c3cc(Cl)ccc3C)CC2)n2nc(-c3ccccc3)nc2n1	none (no result: PLK1 PBD inh)
COc1ccc(NC(=O)c2nc[nH]c2C(=O)Nc2ccccc2C)cc1	none
CCOC(=O)/C(CCC[N+](C)(CC)CC)=N\O	JMJD2A Tudor inconclusive, PLK1 PBD inh inconclusive, G9a block 11.2µM, ALOX12 inh inconclusive, HP1b binding inh inconclusive
O=C1/C(=C\c2cccnc2)SC(=S)N1c1ccc(F)cc1	none
Cc1ccc(-n2nnnc2SCC(=O)N2Cc3ccccc3CC2C(=O)O)cc1 (stereo not given)	G9a block 45µM
CCCCN(C)S(=O)(=O)c1ccc(C(=O)N(CCN(C)C)c2nc3ccc(C)cc3s2)cc1	JMJD2A Tudor inconclusive, G9a block 40µM, BAZ2B inh inconclusive
COc1ccc2oc(C(=O)NCCc3ccccc3)c(C)c2c1	ALOX12 inh inconclusive
CC(C)c1ccc(CN2CCN(C(=O)CCl)CC2)cc1	G9a block inconclusive
O=C(O)CCc1nn2c3ccccc3n(CCOc3ccccc3)c2nc1=O	none (no result: JMJD2A Tudor, PLK1 PBD inh, G9a block, HP1b binding inh, BAZ2B inh)
